Only some compounds are listed: those with a hit (about 4.7% of all), similar ones and a draw of the others.
PABP1 MLLE inh – blocks PAM2 peptide binding to the PABP1 MLLE domain | GST-MLLE / FITC-PAM2 fluorescence polarization | inhibition, % at 20 µM | 0.36% of 360,000 active | P11940; in the data active = inhibition above about 35%, passing the limit was not always enough
ALR H2O2 inh – blocks human ALR sulfhydryl oxidase activity. 3.8% of 290,000 active. purified ALR, DTT oxidation, H2O2 HRP-luminol luminescence. inhibition, % (test concentration not listed);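 active = mean replicate inhibition above about 79%, with every replicate also reaching it, limit read from the data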
Target sequence (P55789 whole entry, looked up): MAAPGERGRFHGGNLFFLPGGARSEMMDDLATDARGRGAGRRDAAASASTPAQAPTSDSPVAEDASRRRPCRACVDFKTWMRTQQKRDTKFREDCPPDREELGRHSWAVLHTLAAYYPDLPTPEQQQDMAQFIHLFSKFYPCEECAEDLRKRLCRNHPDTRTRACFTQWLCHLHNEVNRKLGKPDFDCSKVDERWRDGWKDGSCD
PABP FP inh – PABP-poly(A) binding inhibition; 1% of 290,000 active; PABP-poly(A) RNA binding, fluorescence polarization; AID 2014; inhibition, % at 35 µM; P11940;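 note: calls also rest on retests at 20 µM and on dose response follow-up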
Efflux pump inh – blocks antifungal efflux pumps in multiplex yeast assay | 0.44% of 330,000 active | AID 485275 | S. cerevisiae Candida pump triplex, Nile Red efflux | inhibition, % at 10 µM;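 active = plate passing quality check with inhibition over a set limit, or well fluorescence over plate mean plus 4 SD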;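 note: Nile Red retained in pooled yeast measured as flow cytometry median fluorescence; higher means more Nile Red kept so more efflux inhibition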
eIF4H inh – inhibitors of RNA binding by human eIF4H. Q15056. eIF4H fluorescence polarization binding assay. inhibition, % at 35 µM. 0.94% of 290,000 active. AID 2012;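 note: calls also rest on retests at 20 µM and on dose response follow-up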
SUMO HTRF inh – SUMOylation inhibition; inhibition, % at 35 µM; HTRF SUMOylation assay, SAE1/SAE2 + UBC9, in vitro; 0.36% of 290,000 active; AID 2006; P63279; in the data active = inhibition above about 50%, passing the limit was not always enough
Target sequence (P63279 whole entry, looked up): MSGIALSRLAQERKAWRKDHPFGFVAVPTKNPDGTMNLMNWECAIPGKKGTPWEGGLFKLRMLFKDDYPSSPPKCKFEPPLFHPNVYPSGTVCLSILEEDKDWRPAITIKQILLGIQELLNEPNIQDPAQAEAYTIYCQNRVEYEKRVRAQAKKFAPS
Cmpd fluor yeast – compound fluorescence in yeast efflux pump counter-screen; AID 588517; S. cerevisiae AD/pABC3, flow cytometry; 4% of 1,700 active; shares compounds with Efflux pump inh; fluorescence ratio to DMSO, % at 10 µM;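 active = fluorescence ratio to DMSO above its plate's cutoff, the plate mean ratio plus 5 SD, cut at about 210% in these data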;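 note: unstained yeast with no Nile Red so the signal is compound autofluorescence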
CaMdr1 efflux inh – inhibitors of Candida albicans Mdr1 efflux pump. shares compounds with Efflux pump inh. S. cerevisiae AD/CaMDR1, Nile Red efflux, flow cytometry. inhibition, % at 10 µM. 1% of 1,700 active. AID 588518; in the data active = inhibition above about 26%;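 note: higher means more Nile Red retained so more efflux inhibition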
Cdr2 pump inh – inhibitors of Candida albicans Cdr2 efflux pump; shares compounds with Efflux pump inh; S. cerevisiae AD/CaCDR2, Nile Red retention, flow cytometry; Nile Red retention ratio vs DMSO, % at 10 µM; 4% of 1,700 active; AID 588520; in the data active = Nile Red retention ratio vs DMSO above about 190%;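 note: higher ratio means more blocking of Cdr2 efflux of the dye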
Cdr1 pump inh – inhibitors of Candida albicans Cdr1 efflux pump | 1% of 1,700 active | inhibition, % at 10 µM | S. cerevisiae AD/CaCDR1, Nile Red efflux, flow cytometry | shares compounds with Efflux pump inh | AID 588522;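 active = inhibition above the screen-wide mean plus twice its standard deviation, cut at about 32% in these data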
A number is an active result; i = inactive; ? = inconclusive; nt = no result shown; + = active, no number. Unless noted, the rule behind the calls is not given here.

SMILES	PABP1 MLLE inh	ALR H2O2 inh	PABP FP inh	Efflux pump inh	eIF4H inh	SUMO HTRF inh	Cmpd fluor yeast	CaMdr1 efflux inh	Cdr2 pump inh	Cdr1 pump inh
Cc1ccc(S(=O)(=O)NCc2n[nH]c(=S)n2C)cc1	i	i	i	i	i	i	nt	nt	nt	nt
O=C(CN1C(=O)c2ccccc2S1(=O)=O)Nc1ccon1	i	i	nt	1.1	nt	nt	i	i	i	i
CC1(C(=O)NC2CCCCC2)CCC(=O)N1C1CCN(Cc2ccccc2)CC1 (stereo not given)	i	nt	nt	nt	nt	nt	nt	nt	nt	nt
CCCCN1C(C)=CC(=C2C(=O)c3ccccc3C2=O)C=C1C	i	i	i	i	i	i	nt	nt	nt	nt
COc1cc(OC)cc(-c2sc3ccc(OC)cc3c2-c2ccc(OCCN3CCOCC3)cc2)c1	i	nt	nt	160	nt	nt	i	95	i	128
Cc1cccc(C)c1-n1c(SCC(=O)N2CC(=O)Nc3ccccc32)nc2ccccc2c1=O	i	i	i	8.2	i	i	i	i	i	94.6
CC(C)c1ccccc1-n1c(SCc2cc(=O)oc3ccc4ccccc4c23)nnc1-c1cccnc1	i	i	+	15	58	i	i	i	i	i
CCOC(=O)C1CCCN(C(=O)c2cc(S(=O)(=O)Nc3ccccc3OC)ccc2C)C1 (stereo not given)	i	i	i	i	i	i	nt	nt	nt	nt
Cc1ccc2[nH]c(C)c(/C=C/c3cc[n+](C)cc3)c2c1	i	99	?	20	?	i	+	i	317	i
Cc1cccc(N2C(=S)NC3c4cc(Cl)ccc4OC2(C)C3C(=O)N(C)C)c1 (stereo not given)	i	i	i	i	i	i	nt	nt	nt	nt
COC(=O)[C@]1(Cc2ccccc2)N[C@H](CN(C)C(=O)Nc2ccc(C(F)(F)F)cc2)[C@@H]2C(=O)N(C)C(=O)[C@@H]21	i	i	nt	i	nt	nt	nt	nt	nt	nt
CCOC(=O)c1c(NC(=O)c2ccn(CC)n2)sc2c1CCC2	i	i	i	0.4	i	i	i	i	i	i
COc1ccc(CC(N)c2csc(Nc3nc(C)cnc3C)n2)cc1 (stereo not given)	i	nt	nt	nt	nt	nt	nt	nt	nt	nt
Cc1ccc(NC(=O)C[n+]2cc(-c3ccc(C)cc3)n3c2CCC3)cc1	i	nt	i	i	i	i	i	i	i	i
O=c1c2cc(N3CCOCC3)ccc2[nH]c(=S)n1CCCN1CCCCC1	i	i	i	0.6	i	i	i	i	i	i
COc1ccccc1-c1nc(C#N)c(N2CCN(C(c3ccccc3)c3ccccc3)CC2)o1	i	i	i	0.5	i	i	i	i	i	i
CC(C)Nc1nc(NCCN2CCCC2)c2sc(-c3ccccc3)cc2n1	i	nt	nt	nt	nt	nt	nt	nt	nt	nt
CC1CC(C)CN(c2ncc3c(n2)CC(c2ccc(Cl)cc2)CC3=O)C1 (stereo not given)	i	i	i	6.7	i	i	i	i	i	i
CCCCCc1cc(=O)oc2c(C(CCN3CCCC(C)C3)c3ccc(N(C)C)cc3)c(OC)cc(OC)c12 (stereo not given)	i	i	i	1.0	i	i	i	i	i	i
Cn1cc(S(=O)(=O)N2CCOCC2)cc1C(=O)NCc1ccc(Cl)cc1	i	i	i	i	i	i	nt	nt	nt	nt
Cc1nc(NC(=S)NC(=O)c2ccco2)sc1C(=O)N(C)C	41	i	i	5.7	i	i	i	i	i	i
CCn1ncc(Br)c1C(=O)Nc1sc2c(c1C(N)=O)CCC2	i	i	i	i	i	i	i	i	i	i
CN1CCN(c2ccccc2NC(=O)c2ccc(N3CCCC3)c([N+](=O)[O-])c2)CC1	i	i	i	i	i	i	nt	nt	nt	nt
Cc1cc(/C=N/O)c(C)n1-c1ccccc1	i	nt	i	i	i	i	nt	nt	nt	nt
Nc1ccn(CC(=O)NCCc2ccccn2)c(=O)n1	i	i	nt	2.8	nt	nt	i	i	i	i
SMILES	PABP1 MLLE inh	ALR H2O2 inh	PABP FP inh	Efflux pump inh	eIF4H inh	SUMO HTRF inh	Cmpd fluor yeast	CaMdr1 efflux inh	Cdr2 pump inh	Cdr1 pump inh
O=c1cc(N2CCN(c3ccccc3)CC2)[nH]c(=O)n1Cc1ccc(F)cc1	i	i	i	i	i	i	nt	nt	nt	nt
COCCNC(=S)N1CCc2cc(OC)c(OC)cc2C1COc1ccc(C(C)C)cc1 (stereo not given)	i	i	i	6.8	i	i	i	i	i	i
Cc1ccc(-n2nc3c(=O)n(CC(=O)NCc4cccs4)nc(C)c3c2C)cc1	i	i	i	i	i	i	i	i	i	i
CCN1CCCC1CNS(=O)(=O)c1cc(Br)cc2c1N(C(=O)C1CC1)CC2 (stereo not given)	i	nt	i	20.5	i	i	i	i	i	i
O=C(NNc1nc2c(F)cc(F)cc2s1)C1COc2ccccc2O1 (stereo not given)	i	nt	i	i	i	i	nt	nt	nt	nt
COc1ccc(C(C(=O)NC(C)(C)C)N(CCO)C(=O)CCC(=O)Nc2cc(C)on2)cc1 (stereo not given)	i	nt	i	i	i	i	i	i	i	i
O=C(c1cn(-c2ccccc2)nc1-c1ccc(F)cc1)N1CCCCC1	i	i	i	11	i	i	i	i	i	i
CN1C(=O)/C(=C/c2ccc(C(F)(F)F)cc2)Sc2ccc(C(=O)N3CCN(c4ccccn4)CC3)cc21	i	i	i	0.7	i	i	i	i	i	i
NC(=O)CC(NC(=O)Cc1cccc2ccccc12)c1ccc(NCCOc2ccccc2)c([N+](=O)[O-])c1 (stereo not given)	i	i	i	i	i	i	nt	nt	nt	nt
Cc1c(Br)cc(C(=O)O)c(C)c1C	i	i	i	i	i	i	nt	nt	nt	nt
CC(=O)N(C)c1ccc(NS(=O)(=O)c2cccc3nsnc23)cc1	i	i	i	i	i	i	nt	nt	nt	nt
CCNS(=O)(=O)c1ccc2c(c1)NCC2	i	i	i	12	i	i	i	i	i	i
CCN(CC)S(=O)(=O)c1cccc(-c2n[nH]c(=S)n2/N=C/c2ccc(OC)cc2)c1	i	nt	i	i	i	i	nt	nt	nt	nt
OC(COCC1COc2ccccc2O1)CN1CCN(c2ccccc2)CC1 (stereo not given)	i	nt	i	1.0	i	i	i	i	i	i
COc1ccc(C(=O)CN2C(=O)NC3(CCCCCC3)C2=O)cc1	i	nt	i	6.2	i	i	i	i	i	i
O=C(NNC(=O)C1COc2ccccc2O1)c1cccc([N+](=O)[O-])c1 (stereo not given)	i	i	i	1.2	i	i	i	i	i	i
COCC(C)n1c(SCC(=O)Nc2sccc2C(N)=O)nc2ccccc2c1=O (stereo not given)	i	nt	nt	i	nt	nt	nt	nt	nt	nt
Cc1nnc(N/N=C/c2cc([N+](=O)[O-])c(N3CCC(C)CC3)cc2N2CCC(C)CC2)n1N	i	i	i	7.2	i	i	i	i	i	i
O=C(C[n+]1cc(-c2ccc(Cl)c(Cl)c2)n2c1CCC2)N1c2ccccc2Sc2ccccc21	i	nt	i	4.3	i	i	i	i	i	i
